Laboratory results taken from PubChem BioAssay.
Results filed as inconclusive are left out. Calls of active or inactive are those of the source.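 The calls were made as follows, unless noted: active = percent response above a set limit, the screen-wide mean plus 3 SD (cut at about 130% in these data); inactive = the rest.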

Key:
[1] = yeast TOR pathway RPL19A-GFP modulators, primary screen, cell-based, S. cerevisiae, multiplex flow cytometry (AID 1862; in the data active = percent of DMSO control GFP below about 86%;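 also: lower values mimic rapamycin by blocking the RPL19A rise seen in DMSO cells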); conditions: S. cerevisiae RPL19A-GFP strain, flow cytometry fluorescence, 3 h; at 10 µM; stronger effect = lower value
[2] = modulators of MEP2-GFP levels in yeast, primary screen, S. cerevisiae, multiplex flow cytometry (AID 1867;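 active = GFP response, as percent of the DMSO control, above the screen-wide mean plus 3 SD, about 139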;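 also: median GFP channel fluorescence of barcode-gated MEP2-GFP cells measured by flow cytometry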); conditions: S. cerevisiae MEP2-GFP strain, 3 h, at 10 µM, stronger effect = higher value, 100% means same as DMSO wells
[3] = modulators of CIT2-GFP expression in yeast, primary screen, S. cerevisiae, GFP fusion, multiplex flow cytometry (AID 1870); conditions: 3 h, at 10 µM, stronger effect = higher value;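 also: barcoded CIT2-GFP strain pooled with four other GFP strains with rapamycin as positive control; median GFP fluorescence per well over plate mean of DMSO wells so 100% = DMSO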
[4] = modulators of LAP4-GFP expression in yeast, primary screen, S. cerevisiae, multiplex flow cytometry (AID 1873;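 active = GFP signal, as percent of the solvent control, above the screen mean plus 3 SD, about 149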); conditions: 3 h, at 10 µM, stronger effect = higher value
[5] = modulators of AGP1-GFP expression in yeast TOR pathway, primary screen, cell-based, multiplex flow cytometry, S. cerevisiae (AID 1887;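 active = GFP signal above the screen-wide mean plus 3 SD, that is over about 124.5% of the solvent control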;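 also: AGP1-GFP fusion strain of S. cerevisiae within a five-strain barcoded multiplex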); conditions: 3 h, at 10 µM, stronger effect = higher value
[6] = inhibitors of CD8+ T cell-vesicle binding, pilot screen, LFA-1/ICAM-1 modulator project, MLPCN validation set, flow cytometry (AID 2523;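 active = response below a set limit, under 55% cells CD8-positive and vesicle-bound, and CD8 cells' 90th-percentile brightness under 279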;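 as to vesicle binding response: mean PE anti-B7-1 fluorescence of CD8+ cells relative to row control; 100% = QL9-loaded vesicles with DMSO vehicle in the same plate row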); conditions: 2C mouse CD8+ T cells, at 7 µM, stronger effect = lower value; double positive events: measured here: CD8+/vesicle+ event percentage
[7] = target: Integrin beta-1 (Homo sapiens) + Integrin alpha-4 (Homo sapiens) (UniProt P13612+P05556); experiment: inhibition of HUTS-21 binding to VLA-4, pilot screen, VLA-4 allosteric modulator project, U937 cells, HUTS-21 mAb, flow cytometry, validation set (AID 2674;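 active = inhibition above 50%, about 3 SD of the validation set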;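 also: antibody binding induced by the VLA-4 ligand LDV present at three times its Kd; 0% = LDV ligand with antibody and no compound and 100% = antibody without LDV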); conditions: HUTS-21 LIBS mAb binding, at 6.7 µM, stronger effect = higher value, binding induced by LDV ligand
[8] = superoxide lowering in aged yeast cells, pilot screen, validation compound set (AID 2706;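 active = superoxide response below 65% of plate, a cut near 3 SD across the whole screen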;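 also: yeast exposed to compound for one week at 30 degrees C before staining; 100% = mean of all compound wells on the same plate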); conditions: S. cerevisiae aging, superoxide DHE fluorescence; at 10 µM; stronger effect = lower value
[9] = target: Beta-adrenergic receptor kinase 1 (Homo sapiens) (UniProt P25098); experiment: GRK2 binders displacing RNA aptamer, biochemical, validation, human GRK2, bead flow cytometry (AID 488806;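 active = aptamer binding inhibition above 30%, about 3 SD of noise from non-fluorescent compounds; inactive = inhibition at or below 30%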); conditions: bead-bound GRK2, FAM-aptamer displacement, at 10 µM, stronger effect = higher value
[10] = target: Beta-2 adrenergic receptor (Homo sapiens) (UniProt P07550); experiment: beta2AR agonists driving receptor internalization, pilot screen, cell-based, FAP fluorogen, flow cytometry, validation set (AID 504459;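 active = percent response above 42, roughly 3 SD of non-fluorescent test compounds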;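 also: agonist-driven loss of surface beta2AR via internalization measured by FAP dye flow cytometry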); conditions: Am2.2-beta2AR cells, FAP surface receptor flow cytometry; at 10 µM; stronger effect = higher value
[11] = target: AP-2 complex subunit beta (Homo sapiens) (UniProt P63010); experiment: inhibitors of arrestin peptide binding to AP2, pilot screen, biochemical, validation set, GST-AP2 beads, flow cytometry (AID 504541;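 active = inhibition above 54%, about 3 SD of non-fluorescent compounds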;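 also: AP2 carries R879A mutation and is captured from E. coli lysate; bead-bound FITC arrestin peptide fluorescence measuring arrestin peptide binding to AP2; 0% = DMSO wells and 100% = excess unlabeled arrestin peptide control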); conditions: FITC arrestin peptide, at 10 µM, stronger effect = higher value, AP2 beta2 appendage fragment, R879A mutant
[12] = yeast V-ATPase proton transport modulators, S. cerevisiae, pHLuorin, HTS validation (AID 504600; in the data active = response above about 15%;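 also: plate controls were DMSO for no effect and reference compound for full effect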); conditions: S. cerevisiae pHLuorin cytosolic pH, at 10 µM, stronger effect = higher value
[13] = test system: anti-desmoglein-3 scFv antibody binding to human DSG3; experiment: inhibitors of anti-DSG3 scFv binding to DSG3, pilot screen, biochemical, validation compound set, bead-based, flow cytometry (AID 588368;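 active = binding below the plate cutoff, the plate median minus 3 SD, with a reading above zero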;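 also: signal is the median channel fluorescence of bead-bound GFP antibody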); conditions: Protein G beads, DSG3-Fc, scFv-GFP binding, at 10 µM, stronger effect = lower value
[14] = inhibitors of fungal efflux pumps CDR1, CDR2, MDR1, pilot screen, validation compound set, multiplex, phenotypic (AID 588506;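 active = efflux inhibition above 0.42, the validation set average plus 4 SD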;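 also: Nile Red retained in cells so higher fluorescence means more efflux inhibition; 0 = negative control wells and 1 = enniatin B 25 µM full block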); conditions: S. cerevisiae pump-expressing triplex, Nile Red efflux flow cytometry; at 10 µM; stronger effect = higher value; the pumps come from Candida albicans
[15] = target: ATP-binding cassette sub-family B member 6 (Homo sapiens) (UniProt Q9NP58); experiment: ABCB6 transporter inhibitors, pilot screen, K562-ABCB6 cells, flow cytometry, validation set (AID 588550;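 active = inhibition above the screen-wide mean plus 3 SD, about 51%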;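 also: 0% = DMSO wells and 100% = benzethonium chloride 70 µM positive control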); conditions: K562-ABCB6 porphyrin accumulation, 1 h, at 10 µM, stronger effect = higher value
[16] = promoters of myeloid differentiation in arrested cells, primary screen, cell-based, GFP/MAC1 double positive, flow cytometry, validation set (AID 588685;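 active = differentiation response of at least 50%, scaled between solvent and reference control, from cells with both markers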;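 also: compound exposure lasts four days before antibody staining and flow analysis; 0% = DMSO wells and 100% = 5 µM fulvestrant positive control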); conditions: ER-HoxA9 marrow cells, stronger effect = higher value, normalized: vehicle 0, fulvestrant 100

Chain of Integrin beta-1 (Homo sapiens) + Integrin alpha-4 (Homo sapiens) (P05556 whole entry, looked up): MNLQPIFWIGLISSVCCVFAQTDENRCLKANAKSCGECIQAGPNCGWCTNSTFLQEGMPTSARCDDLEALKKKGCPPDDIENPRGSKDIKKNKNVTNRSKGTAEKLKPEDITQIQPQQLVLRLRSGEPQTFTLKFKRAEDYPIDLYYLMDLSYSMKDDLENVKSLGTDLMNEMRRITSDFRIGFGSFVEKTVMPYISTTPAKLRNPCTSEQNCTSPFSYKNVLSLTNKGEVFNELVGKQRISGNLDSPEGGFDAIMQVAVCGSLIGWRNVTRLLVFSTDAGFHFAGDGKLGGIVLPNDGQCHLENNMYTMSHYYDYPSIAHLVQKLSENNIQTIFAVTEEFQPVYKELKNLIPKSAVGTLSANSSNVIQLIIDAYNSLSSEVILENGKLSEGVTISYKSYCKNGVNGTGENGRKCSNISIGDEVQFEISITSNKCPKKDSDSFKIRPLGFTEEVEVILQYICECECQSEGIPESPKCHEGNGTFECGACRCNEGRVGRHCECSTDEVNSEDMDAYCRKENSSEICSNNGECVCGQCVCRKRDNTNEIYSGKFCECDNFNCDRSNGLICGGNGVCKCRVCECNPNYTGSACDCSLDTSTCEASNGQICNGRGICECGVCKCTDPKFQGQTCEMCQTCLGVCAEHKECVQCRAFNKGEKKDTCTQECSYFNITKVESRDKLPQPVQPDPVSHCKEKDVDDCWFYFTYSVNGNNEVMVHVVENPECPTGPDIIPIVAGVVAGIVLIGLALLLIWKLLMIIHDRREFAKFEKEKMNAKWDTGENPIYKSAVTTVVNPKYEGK
Chain of Integrin beta-1 (Homo sapiens) + Integrin alpha-4 (Homo sapiens) (P13612 whole entry, looked up): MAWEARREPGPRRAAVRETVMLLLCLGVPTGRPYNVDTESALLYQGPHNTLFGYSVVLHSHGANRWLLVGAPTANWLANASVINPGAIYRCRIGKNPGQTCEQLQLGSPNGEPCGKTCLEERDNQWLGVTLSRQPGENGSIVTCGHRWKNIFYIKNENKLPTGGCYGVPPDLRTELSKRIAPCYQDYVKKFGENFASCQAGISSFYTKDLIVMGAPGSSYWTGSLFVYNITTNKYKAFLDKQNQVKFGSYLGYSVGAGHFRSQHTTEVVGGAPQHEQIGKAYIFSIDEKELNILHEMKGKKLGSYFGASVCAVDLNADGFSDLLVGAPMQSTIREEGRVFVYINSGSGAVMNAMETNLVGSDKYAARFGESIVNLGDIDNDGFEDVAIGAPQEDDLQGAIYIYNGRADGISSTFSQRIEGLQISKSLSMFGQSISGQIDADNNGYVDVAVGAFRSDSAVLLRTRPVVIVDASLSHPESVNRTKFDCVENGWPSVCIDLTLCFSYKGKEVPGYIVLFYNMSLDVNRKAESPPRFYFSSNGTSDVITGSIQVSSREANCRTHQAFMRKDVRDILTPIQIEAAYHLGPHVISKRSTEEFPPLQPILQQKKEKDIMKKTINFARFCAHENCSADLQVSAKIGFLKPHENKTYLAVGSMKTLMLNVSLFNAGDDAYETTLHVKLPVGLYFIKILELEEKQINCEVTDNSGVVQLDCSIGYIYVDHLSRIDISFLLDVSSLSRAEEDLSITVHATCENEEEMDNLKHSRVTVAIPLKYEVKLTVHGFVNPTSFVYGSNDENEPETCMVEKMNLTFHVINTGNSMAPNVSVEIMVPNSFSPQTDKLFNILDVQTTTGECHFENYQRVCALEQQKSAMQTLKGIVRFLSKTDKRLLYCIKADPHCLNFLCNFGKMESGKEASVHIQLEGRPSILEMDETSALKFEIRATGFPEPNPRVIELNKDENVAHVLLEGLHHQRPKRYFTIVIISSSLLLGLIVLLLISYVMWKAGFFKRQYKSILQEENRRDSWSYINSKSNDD
Chain of AP-2 complex subunit beta (Homo sapiens) (P63010 whole entry, looked up, the tested form may be a part, one chain of several): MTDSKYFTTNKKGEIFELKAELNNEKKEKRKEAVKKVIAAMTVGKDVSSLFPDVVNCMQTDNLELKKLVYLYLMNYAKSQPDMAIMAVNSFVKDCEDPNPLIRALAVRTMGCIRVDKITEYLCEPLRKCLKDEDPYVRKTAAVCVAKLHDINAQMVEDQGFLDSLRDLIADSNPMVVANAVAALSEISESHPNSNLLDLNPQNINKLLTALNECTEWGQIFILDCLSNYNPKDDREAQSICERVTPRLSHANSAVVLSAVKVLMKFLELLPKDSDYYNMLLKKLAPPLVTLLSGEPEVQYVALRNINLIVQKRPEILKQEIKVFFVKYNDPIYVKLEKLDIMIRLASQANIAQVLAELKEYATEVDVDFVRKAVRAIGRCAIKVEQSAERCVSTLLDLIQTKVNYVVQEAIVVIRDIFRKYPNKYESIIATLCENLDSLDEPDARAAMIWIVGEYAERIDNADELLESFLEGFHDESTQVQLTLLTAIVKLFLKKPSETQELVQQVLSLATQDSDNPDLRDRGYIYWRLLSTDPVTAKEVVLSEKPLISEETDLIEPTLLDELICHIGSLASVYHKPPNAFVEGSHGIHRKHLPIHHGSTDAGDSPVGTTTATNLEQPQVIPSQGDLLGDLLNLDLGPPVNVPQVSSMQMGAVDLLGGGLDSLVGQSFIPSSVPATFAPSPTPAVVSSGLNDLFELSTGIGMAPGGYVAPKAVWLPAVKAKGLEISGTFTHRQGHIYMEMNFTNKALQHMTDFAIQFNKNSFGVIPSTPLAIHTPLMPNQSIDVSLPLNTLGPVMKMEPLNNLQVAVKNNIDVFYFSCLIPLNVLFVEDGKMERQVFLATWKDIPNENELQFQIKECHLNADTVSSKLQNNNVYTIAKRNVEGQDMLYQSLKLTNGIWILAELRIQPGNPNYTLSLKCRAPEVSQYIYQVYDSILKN
Chain of Beta-adrenergic receptor kinase 1 (Homo sapiens) (P25098 whole entry, looked up): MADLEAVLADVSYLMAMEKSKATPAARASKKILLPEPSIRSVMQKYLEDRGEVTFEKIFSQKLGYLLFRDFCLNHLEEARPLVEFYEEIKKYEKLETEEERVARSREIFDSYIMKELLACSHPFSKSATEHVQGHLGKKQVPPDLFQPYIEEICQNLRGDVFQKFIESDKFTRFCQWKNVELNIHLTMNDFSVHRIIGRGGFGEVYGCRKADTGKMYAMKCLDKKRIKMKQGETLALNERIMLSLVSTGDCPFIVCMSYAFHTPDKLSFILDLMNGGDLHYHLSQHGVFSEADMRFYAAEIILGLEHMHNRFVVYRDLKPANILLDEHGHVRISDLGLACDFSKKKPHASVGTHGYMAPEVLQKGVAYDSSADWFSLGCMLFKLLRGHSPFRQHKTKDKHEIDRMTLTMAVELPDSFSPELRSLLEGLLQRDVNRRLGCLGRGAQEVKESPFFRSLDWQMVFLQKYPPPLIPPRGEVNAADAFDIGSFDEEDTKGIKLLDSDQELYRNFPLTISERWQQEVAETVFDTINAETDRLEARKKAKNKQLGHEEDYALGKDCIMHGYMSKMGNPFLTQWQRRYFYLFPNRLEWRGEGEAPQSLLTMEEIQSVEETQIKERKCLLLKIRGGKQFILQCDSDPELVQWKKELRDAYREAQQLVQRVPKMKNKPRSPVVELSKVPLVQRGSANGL
Chain of Beta-2 adrenergic receptor (Homo sapiens) (P07550 whole entry, looked up): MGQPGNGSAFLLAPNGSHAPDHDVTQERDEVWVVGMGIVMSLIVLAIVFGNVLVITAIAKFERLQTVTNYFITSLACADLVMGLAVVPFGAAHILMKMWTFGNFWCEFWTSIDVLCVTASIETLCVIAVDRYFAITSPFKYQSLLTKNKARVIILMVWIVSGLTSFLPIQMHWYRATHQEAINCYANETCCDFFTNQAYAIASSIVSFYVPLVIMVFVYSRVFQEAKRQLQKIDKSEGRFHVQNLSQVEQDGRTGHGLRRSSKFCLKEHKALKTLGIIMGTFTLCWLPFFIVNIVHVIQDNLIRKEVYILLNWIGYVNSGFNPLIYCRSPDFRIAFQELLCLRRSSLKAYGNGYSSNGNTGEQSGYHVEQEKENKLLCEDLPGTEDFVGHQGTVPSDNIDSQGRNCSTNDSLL
Chain of ATP-binding cassette sub-family B member 6 (Homo sapiens) (Q9NP58 whole entry, looked up): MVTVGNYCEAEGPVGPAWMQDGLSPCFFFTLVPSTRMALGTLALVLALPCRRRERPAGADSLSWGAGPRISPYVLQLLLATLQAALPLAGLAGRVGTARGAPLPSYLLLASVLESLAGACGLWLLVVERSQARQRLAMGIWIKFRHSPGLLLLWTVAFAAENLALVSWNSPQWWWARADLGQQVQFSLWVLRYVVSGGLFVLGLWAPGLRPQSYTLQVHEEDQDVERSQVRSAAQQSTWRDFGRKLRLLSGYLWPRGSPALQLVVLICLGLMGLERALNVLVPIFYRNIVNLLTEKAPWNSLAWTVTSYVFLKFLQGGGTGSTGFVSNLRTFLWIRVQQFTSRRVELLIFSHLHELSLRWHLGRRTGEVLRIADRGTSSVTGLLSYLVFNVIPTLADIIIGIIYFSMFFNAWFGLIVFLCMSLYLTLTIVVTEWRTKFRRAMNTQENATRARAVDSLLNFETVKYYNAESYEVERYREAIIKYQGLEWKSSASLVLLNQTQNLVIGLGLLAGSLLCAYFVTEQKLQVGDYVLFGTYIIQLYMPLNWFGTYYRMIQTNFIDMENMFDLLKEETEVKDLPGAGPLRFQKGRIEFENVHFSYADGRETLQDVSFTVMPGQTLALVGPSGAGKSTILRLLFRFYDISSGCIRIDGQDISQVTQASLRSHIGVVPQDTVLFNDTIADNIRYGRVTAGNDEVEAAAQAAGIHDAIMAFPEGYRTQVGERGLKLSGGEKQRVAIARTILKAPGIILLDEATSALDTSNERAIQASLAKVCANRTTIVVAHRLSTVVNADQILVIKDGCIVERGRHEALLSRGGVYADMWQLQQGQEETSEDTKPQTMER

CC(C)=CCC(C)(C)/C=N/NC(N)=O
inactive: percent of DMSO control GFP [1] 101% | GFP response vs DMSO [2] 102% | percent response of DMSO control [3] 98.3% | GFP response vs DMSO [4] 109% | GFP response, % of DMSO [5] 111% | vesicle binding response [6] 464% | inhibition [7] 14.2% | superoxide response (% of plate) [8] 97.9% | aptamer binding inhibition [9] 4% | response [10] -21.9% | inhibition [11] -2.34% | response [12] 1.02% | binding (% of control) [13] 100% | efflux inhibition (fraction of control) [14] 0 | inhibition [15] 4% | differentiation response [16] 5.85%
59.7%: double positive events [6]

Cc1nc(NC(CC(C)C)C(=O)O)c2nc(C)oc2n1 (stereo not given)
57.6%: double positive events [6]
inactive: percent of DMSO control GFP [1] 97.4% | GFP response vs DMSO [2] 111% | percent response of DMSO control [3] 90.1% | GFP response vs DMSO [4] 120% | GFP response, % of DMSO [5] 101% | vesicle binding response [6] 121% | inhibition [7] -5.89% | superoxide response (% of plate) [8] 95.4% | aptamer binding inhibition [9] 7% | response [10] 3.8% | inhibition [11] 4.51% | response [12] 3.4% | binding (% of control) [13] 102% | efflux inhibition (fraction of control) [14] -0.13 | inhibition [15] 6% | differentiation response [16] -28%

CN(C)c1ccc(CNCCC(Cc2ccccc2)c2ccco2)cc1 (stereo not given)
inactive: percent of DMSO control GFP [1] 101% | GFP response vs DMSO [2] 93.5% | percent response of DMSO control [3] 108% | GFP response vs DMSO [4] 89.4% | GFP response, % of DMSO [5] 101% | vesicle binding response [6] 31.1% | inhibition [7] 1.12% | superoxide response (% of plate) [8] 92.3% | aptamer binding inhibition [9] -4% | response [10] 9.55% | inhibition [11] -16.6% | response [12] 2.43% | binding (% of control) [13] 105% | efflux inhibition (fraction of control) [14] 0.17 | inhibition [15] 4% | differentiation response [16] -5.68%
58.2%: double positive events [6]

COc1cccc(C2CC(=O)C3=C(C2)Nc2ccccc2N(C(=O)CCC(=O)O)C3c2ccc(F)cc2)c1 (stereo not given)
64%: double positive events [6]
active: GFP response vs DMSO [2] 149%
inactive: percent of DMSO control GFP [1] 95% | percent response of DMSO control [3] 102% | GFP response vs DMSO [4] 89.1% | GFP response, % of DMSO [5] 93.8% | vesicle binding response [6] 213% | inhibition [7] 11.3% | superoxide response (% of plate) [8] 98% | aptamer binding inhibition [9] 4% | response [10] -3.62% | inhibition [11] 30.9% | response [12] -2.19% | binding (% of control) [13] 102% | efflux inhibition (fraction of control) [14] -0.13 | inhibition [15] 4% | differentiation response [16] -1.64%

COc1ccc(/C=C2\CC/C(=C\c3ccc(OC)c(OC)c3)C2=O)cc1OC
inactive: percent of DMSO control GFP [1] 99.8% | GFP response vs DMSO [2] 103% | percent response of DMSO control [3] 97.1% | GFP response vs DMSO [4] 97.2% | GFP response, % of DMSO [5] 96.6% | vesicle binding response [6] 254% | inhibition [7] -18.9% | superoxide response (% of plate) [8] 99% | aptamer binding inhibition [9] 3% | response [10] 17.4% | inhibition [11] 0.71% | response [12] -0.5% | binding (% of control) [13] 98.8% | efflux inhibition (fraction of control) [14] 0.1 | inhibition [15] 2% | differentiation response [16] -5.68%
59.8%: double positive events [6]

CC12CCCCN1CCCc1c2[nH]c2ccccc12 (stereo not given)
inactive: percent of DMSO control GFP [1] 99.6% | GFP response vs DMSO [2] 105% | percent response of DMSO control [3] 115% | GFP response vs DMSO [4] 82.8% | GFP response, % of DMSO [5] 99.5% | vesicle binding response [6] 149% | inhibition [7] -22.2% | superoxide response (% of plate) [8] 99.9% | aptamer binding inhibition [9] -6% | response [10] 8.33% | inhibition [11] 3.51% | response [12] 0.15% | binding (% of control) [13] 112% | efflux inhibition (fraction of control) [14] -0.2 | inhibition [15] -49% | differentiation response [16] 11%
61.3%: double positive events [6]

c1ccc(-c2ccc(C(c3ccccc3)n3ccnc3)cc2)cc1 (stereo not given)
inactive: percent of DMSO control GFP [1] 99.8% | GFP response vs DMSO [2] 104% | percent response of DMSO control [3] 101% | GFP response vs DMSO [4] 115% | GFP response, % of DMSO [5] 111% | vesicle binding response [6] 187% | inhibition [7] 8.25% | superoxide response (% of plate) [8] 209% | aptamer binding inhibition [9] 7% | response [10] 0.23% | inhibition [11] -14.1% | binding (% of control) [13] 101% | efflux inhibition (fraction of control) [14] -0.04 | inhibition [15] 0% | differentiation response [16] -2.03%
active: response [12] 15.5%
66.2%: double positive events [6]

CCN(CC)C(=O)c1sc(NC(=O)c2c(OC)cccc2OC)c(C#N)c1C
66.7%: double positive events [6]
inactive: percent of DMSO control GFP [1] 101% | GFP response vs DMSO [2] 98.7% | percent response of DMSO control [3] 105% | GFP response vs DMSO [4] 88.2% | GFP response, % of DMSO [5] 94.7% | vesicle binding response [6] 229% | inhibition [7] 1.59% | superoxide response (% of plate) [8] 95.2% | aptamer binding inhibition [9] 4% | response [10] -1.95% | inhibition [11] -5.78% | response [12] 12% | binding (% of control) [13] 97.3% | efflux inhibition (fraction of control) [14] -0.025 | inhibition [15] 14% | differentiation response [16] 5.67%

Cc1cccc2c(=O)n3c(nc12)CCCCC3
57%: double positive events [6]
inactive: percent of DMSO control GFP [1] 99.3% | GFP response vs DMSO [2] 101% | percent response of DMSO control [3] 97.6% | GFP response vs DMSO [4] 119% | GFP response, % of DMSO [5] 104% | vesicle binding response [6] 172% | inhibition [7] -14.5% | superoxide response (% of plate) [8] 105% | aptamer binding inhibition [9] -3% | response [10] -4.11% | inhibition [11] -3.62% | response [12] 0.7% | binding (% of control) [13] 105% | efflux inhibition (fraction of control) [14] -0.41 | inhibition [15] 2% | differentiation response [16] 36.4%

COc1ccc(CNC(=O)N[C@H](C(=O)O)C(C)C)cc1OC
53.2%: double positive events [6]
inactive: percent of DMSO control GFP [1] 92.6% | GFP response vs DMSO [2] 119% | percent response of DMSO control [3] 111% | GFP response vs DMSO [4] 81.4% | GFP response, % of DMSO [5] 89.8% | vesicle binding response [6] 186% | inhibition [7] -9.06% | superoxide response (% of plate) [8] 112% | aptamer binding inhibition [9] -5% | response [10] -4.83% | inhibition [11] -15.3% | response [12] 1.94% | binding (% of control) [13] 98.1% | efflux inhibition (fraction of control) [14] 0.3 | inhibition [15] 3% | differentiation response [16] 7.37%
